# In paper PMC8384837, “Expanding the binding specificity for RNA recognition by a PUF domain”:
# Columns and labels:
# Test in all cases: yeast three-hybrid, YBZ-1, SC-Leu-His + 0.5 mM 3-AT, 4 days
# Conditions in all cases: tags: N-Gal4 AD-HA kept; label: inside an RPR1-promoter hybrid RNA with tandem MS2 sites; ssRNA
# [1] = target: PUM1 PUF domain R4-APT (Homo sapiens, UniProt Q14671 828-1176, N971A;H972P;Q975T)
# How it was run: (§1)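 The interaction score is the log change in variant frequency from input to selection. Scores were computed in log2 with a pseudocount of 1 for absent variants, using Illumina sequencing of PCR-amplified repeat regions. The input came from four days on SC-Leu and the selection from four days on SC-Leu-His + 0.5 mM 3-AT. The cells were strain YBZ-1 (LexA–MS2 coat fusion, HIS3 reporter) co-expressing Pumilio-1 PUF domain libraries and matching RNA elements from a centromeric plasmid.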
# [2] = target: PUM1 PUF domain R4-VNN (Homo sapiens, UniProt Q14671 828-1176, N971V;H972N;Q975N)
# How it was run: as §1
# [3] = target: PUM1 PUF domain R4-DHC (Homo sapiens, UniProt Q14671 828-1176, N971D;Q975C)
# How it was run: as §1
# [4] = target: PUM1 PUF domain R5-RGS (Homo sapiens, UniProt Q14671 828-1176, C1007R;R1008G;Q1011S)
# How it was run: as §1
# [5] = target: PUM1 PUF domain R5-KSV (Homo sapiens, UniProt Q14671 828-1176, C1007K;R1008S;Q1011V)
# How it was run: as §1
# [6] = target: PUM1 PUF domain R3-ATE (Homo sapiens, UniProt Q14671 828-1176, C935A;R936T;Q939E)
# How it was run: as §1
# [7] = target: PUM1 PUF domain R8-QFQ (Homo sapiens, UniProt Q14671 828-1176, N1122Q;Y1123F)
# How it was run: as §1
# [8] = target: T1, PUM1 PUF domain R6-LYS (Homo sapiens, UniProt Q14671 828-1176, N1043L;Q1047S)
# T1 sequence: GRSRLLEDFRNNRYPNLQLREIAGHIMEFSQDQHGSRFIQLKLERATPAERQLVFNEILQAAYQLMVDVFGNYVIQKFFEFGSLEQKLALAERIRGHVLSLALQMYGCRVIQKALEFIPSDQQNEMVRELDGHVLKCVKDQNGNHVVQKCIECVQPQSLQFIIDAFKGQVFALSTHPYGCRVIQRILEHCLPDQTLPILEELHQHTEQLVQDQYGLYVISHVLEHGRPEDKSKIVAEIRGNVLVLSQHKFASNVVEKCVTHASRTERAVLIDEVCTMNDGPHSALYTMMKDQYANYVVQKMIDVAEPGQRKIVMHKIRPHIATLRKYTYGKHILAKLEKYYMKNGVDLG
# How it was run: as §1
# [9] = target: PUM1 PUF domain R3-TWW (Homo sapiens, UniProt Q14671 828-1176, C935T;R936W;Q939W)
# How it was run: as §1
# [10] = target: PUM1 PUF domain R3-RRC (Homo sapiens, UniProt Q14671 828-1176, C935R;Q939C)
# How it was run: as §1
sequence,measurement,setting,value
GGCUAGAACUAGUGGAUCCCCCGGCGCCCGGCGGCUCGAGCCCGGGUAAGUGUAUAUAGUCUGCAUGCCGCCGGGCGCCAUGCCUGCAGGUCGACUCUAGAAAACAUG,binding signal,[1],2.95 log2 enrichment (interaction score)
same,binding signal,[2],3.82 log2 enrichment (interaction score)
same,binding signal,[3],6.39 log2 enrichment (interaction score)
GGCUAGAACUAGUGGAUCCCCCGGCGCCCGGCGGCUCGAGCCCGGGUAAGUGUACAUAGUCUGCAUGCCGCCGGGCGCCAUGCCUGCAGGUCGACUCUAGAAAACAUG,binding signal,[3],4.45 log2 enrichment (interaction score)
GGCUAGAACUAGUGGAUCCCCCGGCGCCCGGCGGCUCGAGCCCGGGUAAGUGUUAAUAGUCUGCAUGCCGCCGGGCGCCAUGCCUGCAGGUCGACUCUAGAAAACAUG,binding signal,[4],2.13 log2 enrichment (interaction score)
same,binding signal,[5],2.74 log2 enrichment (interaction score)
GGCUAGAACUAGUGGAUCCCCCGGCGCCCGGCGGCUCGAGCCCGGGUAAGUGUAAGUAGUCUGCAUGCCGCCGGGCGCCAUGCCUGCAGGUCGACUCUAGAAAACAUG,binding signal,[6],3.33 log2 enrichment (interaction score)
GGCUAGAACUAGUGGAUCCCCCGGCGCCCGGCGGCUCGAGCCCGGGUAAGUGUAAAUAGUCUGCAUGCCGCCGGGCGCCAUGCCUGCAGGUCGACUCUAGAAAACAUG,binding signal,[1],4.02 log2 enrichment (interaction score)
same,binding signal,[7],2.91 log2 enrichment (interaction score)
same,binding signal,[3],3.99 log2 enrichment (interaction score)
same,binding signal,[8],4.98 log2 enrichment (interaction score)
same,binding signal,[9],3.61 log2 enrichment (interaction score)
GGCUAGAACUAGUGGAUCCCCCGGCGCCCGGCGGCUCGAGCCCGGGUAAGUGUCAAUAGUCUGCAUGCCGCCGGGCGCCAUGCCUGCAGGUCGACUCUAGAAAACAUG,binding signal,[4],2.45 log2 enrichment (interaction score)
same,binding signal,[5],3.48 log2 enrichment (interaction score)
GGCUAGAACUAGUGGAUCCCCCGGCGCCCGGCGGCUCGAGCCCGGGUAAGUGUAAUUAGUCUGCAUGCCGCCGGGCGCCAUGCCUGCAGGUCGACUCUAGAAAACAUG,binding signal,[10],3.79 log2 enrichment (interaction score)
same,binding signal,[9],1.77 log2 enrichment (interaction score)
